Screens from PubChem BioAssay.
Shown are actives, neighbours in structure and some others; about 0.93% of the full set was active somewhere.
CDC25B CDK2 inh – human CDC25B-CDK2/CyclinA binding inhibition; P30305+P24941; HTRF CDC25B-CDK2/CyclinA binding, anti-His/anti-Flag; active compounds read high; z-score (concentration not given with the values); hit rate 0.72% among 94,000; AID 1259370; in the data active means z-score above about 3.2
TAR Tat displ – HIV-1 TAR-Tat binding disruption | HIV-1 TAR RNA, Tat peptide displacement FRET; active compounds read high | z-score (concentration not given with the values) | hit rate 0.6% among 100,000 | AID 1259389; active means z-score of 3 or more in at least 2 runs
Of the large screens only hits and unclear results are named; the others gave an inactive call.

c1ccc(-c2nc3c4ccccc4nc(NCCCN4CCCCCC4)n3n2)cc1	none (no result: TAR Tat displ)
O=C(NCCC1=CCCCC1)C1CCCN(c2nc3ccccc3[nH]2)C1 (stereo unspecified)	none (no result: CDC25B CDK2 inh)
O=C(NCc1cccs1)C1CCCN(S(=O)(=O)N2CCOCC2)C1 (stereo unspecified)	none (no result: CDC25B CDK2 inh)
COc1ccc(Br)cc1C1CC(=O)N2CN(C)CSC2=C1C#N (stereo unspecified)	none
Cc1nn(C(C)C(=O)N2CCCCCC2)c(=O)c2cc3occc3n12 (stereo unspecified)	none (no result: TAR Tat displ)
O=C1c2ccccc2C(Nc2cccnc2)N1c1ccccn1 (stereo unspecified)	CDC25B CDK2 inh 9.87
Cc1noc(C)c1-c1nc(CSCc2ccc(Cl)cc2)no1	none (no result: TAR Tat displ)
COc1ccccc1/C=C/c1nc(C#N)c(N2CCNCC2)o1	CDC25B CDK2 inh 9.59
Cc1ccc(-c2cnnc(-n3nc(C)c4c3NC(=O)CC4c3ccc(C(=O)O)cc3)n2)cc1 (stereo unspecified)	none
Cc1nc(-c2cccs2)c(CC(=O)N2CCCC2)s1	none
O=C(c1ccccc1)N1c2ncnn2C2(CCCCC2)[C@@H]2CCCC[C@@H]21	none
Cc1ccc(NC(=O)c2nccnc2C(=O)O)cc1	none (no result: TAR Tat displ)
CCOC(=O)c1c(C)oc2ncnc(NC(C)(C)CO)c12	none
CC(C)Cn1cc(NC(=O)NC2CCCCC2)c2ccccc2c1=O	none (no result: CDC25B CDK2 inh)
O=C(COc1ccccc1)Nc1nn2c(-c3ccco3)nnc2s1	TAR Tat displ 31.6
COc1ccc(S(=O)(=O)N2CCN(c3cc(N4CCCCC4)nc(C)n3)CC2)cc1C	none
C=CCn1c(C2CC(=O)N(CC3CC3)C2)nc2ccccc21 (stereo unspecified)	none
N#CC1=C2SCN(Cc3ccccc3)CN2C(=O)CC1c1ccc(Br)cc1 (stereo unspecified)	none
CCOc1ccc(-c2n[nH]c3c2cnc2cc4c(cc23)OCCO4)cc1	CDC25B CDK2 inh 15.2, TAR Tat displ 16.9
O=[N+]([O-])c1cc(C(F)(F)F)ccc1-n1ccc(-c2cccs2)n1	none (no result: TAR Tat displ)
CC1CCN(S(=O)(=O)c2nnc(NC(=O)c3ccco3)s2)CC1	none
O=C(NCCCN1CCCC1)c1cc2c(s1)-c1ccsc1CC2	none (no result: CDC25B CDK2 inh)
COc1ccc(C2CC(=O)N3CN(Cc4cccnc4)CSC3=C2C#N)cc1 (stereo unspecified)	none
N#CC1=C2SCN(c3ccccc3)CN2C(=O)CC1c1ccc(Br)cc1 (stereo unspecified)	CDC25B CDK2 inh 3.95
Cc1nn2c(=O)cc(COc3cccc(C)c3C)nc2s1	none
CCOC(=O)C1CCN(c2cc(NCCCN(C)C)c3c4c(onc24)-c2ccccc2C3=O)CC1	none
O=c1cc(CSc2ccc(Cl)cc2)[nH]n1-c1ccccc1	none
CCOC(=O)c1ccc(N2CSC3=C(C#N)C(c4ccc(C)cc4)CC(=O)N3C2)cc1 (stereo unspecified)	CDC25B CDK2 inh 6.13
COCCNc1cc(N2CCCCC2)c2noc3c2c1C(=O)c1ccccc1-3	TAR Tat displ 8.06
c1ccc(CNc2cc(-c3ccccc3)nc3nncn23)cc1	CDC25B CDK2 inh 4.61
Cc1c(C(=O)Nc2ccc(F)cc2)sc2nc[nH]c(=O)c12	none (no result: CDC25B CDK2 inh)
CCOc1ccc(N(C(=O)C(C)C)S(=O)(=O)c2ccc3c(c2)n(C)c(=O)n3C)cc1	none
COc1ccc(C2c3c(oc4ccccc4c3=O)C(=O)N2c2nnc(C)s2)cc1 (stereo unspecified)	none
Cc1ccc2nc(NC3=NCN(CCN4CCOCC4)CN3)nc(C)c2c1	none
Cc1nn(-c2nc3ccccc3[nH]2)c2c1C(c1ccc(C(=O)O)cc1)CC(=O)N2 (stereo unspecified)	TAR Tat displ 25 (no result: CDC25B CDK2 inh)
CCc1cccc2c1N[C@@H](c1ccc(C(=O)O)cc1)[C@H]1CC=C[C@@H]21	none (no result: TAR Tat displ)
C(=C\CSc1ccccn1)/CSc1ccccn1	none (no result: TAR Tat displ)
N#CC1=C2SCN(c3ccc(F)cc3)CN2C(=O)CC1c1cccc(Br)c1 (stereo unspecified)	CDC25B CDK2 inh 3.28
CCCS(=O)(=O)N1CCCc2ccc(NS(=O)(=O)c3ccc(OC)cc3OC)cc21	TAR Tat displ 5.99 (no result: CDC25B CDK2 inh)
Cc1ccc(CNC(=O)c2cnc3sc(N4CCOCC4)nn3c2=O)o1	none (no result: CDC25B CDK2 inh)
COc1ccc(NC(=O)NCc2c(-n3cccc3)sc3c2CCCC3)cc1OC	none
Cc1nn(-c2ccc(C(=O)O)cc2)c2c1C(=O)CCC2	none
Cc1nc(N=Nc2ccc(C(=O)O)cc2)c(COP(=O)(O)O)c(C=O)c1O	none (no result: TAR Tat displ)
CC1(C(=O)NC2CCCCC2)Cn2c(cc3sccc32)C(=O)N1C1CCCCC1 (stereo unspecified)	none
CCC(C)NC(=O)c1cn(CC)c(=O)c2cc(OC)c(OC)cc12 (stereo unspecified)	none (no result: TAR Tat displ)
O=C(c1cccs1)N1CCCn2c1nc1ccccc12	none
COc1ccc(Br)cc1C1CC(=O)N2CN(c3ccc(F)cc3)CSC2=C1C#N (stereo unspecified)	CDC25B CDK2 inh 4.43
O=C1c2ccccc2-c2onc3c(N4CCCCC4)cc(NCCO)c1c23	TAR Tat displ 22.9
COCCNc1ncnc2sc(C(=O)O)c(C)c12	none (no result: CDC25B CDK2 inh)
Cc1noc(C)c1S(=O)(=O)Nc1ccc(-c2cn3c(n2)SCC3)cc1	none (no result: TAR Tat displ)
Fc1ccc(C2=Nc3ccc(Br)cc3NC(c3ccncc3)=N2)cc1	none
COc1cccc(C2CC(=O)N3CN(c4ccc(OC)c(OC)c4)CSC3=C2C#N)c1 (stereo unspecified)	CDC25B CDK2 inh 7.5
CC1SCC(=NOC(=O)Nc2ccc(Cl)cc2)CS1 (stereo unspecified)	none (no result: TAR Tat displ)
CC(C)(C)N[C@H]1CS(=O)(=O)C[C@@H]1S(=O)(=O)c1ccccc1	TAR Tat displ 18.9
CCn1c2c(c(=O)[nH]c1=O)C(c1cc(Br)ccc1OC)C1=C(N2)c2ccccc2C1=O (stereo unspecified)	none
NCC1O[C@H](O[C@H]2C(O)C(O[C@H]3OC(CO)[C@@H](O)[C@@H](N)C3O)[C@H](N)C[C@H]2N)C(O)[C@H](O)[C@@H]1O (stereo partly specified)	none (no result: CDC25B CDK2 inh)
COc1cc(-c2[nH]nc3c2C(c2c(F)cccc2Cl)C(C#N)=C(N)O3)cc(OC)c1OC (stereo unspecified)	none (no result: TAR Tat displ)
Cc1cnc(NC(=O)Nc2cc(F)ccc2F)s1	none
CCOc1ccc(N2CSC3=C(C#N)C(c4ccc(C)o4)CC(=O)N3C2)cc1 (stereo unspecified)	CDC25B CDK2 inh 3.39
COc1ccc(OCC(=O)Nc2nn3c(-c4ccco4)nnc3s2)cc1	TAR Tat displ 25
CCOc1cc(C2CC(=O)N3CN(c4ccc(C)cc4)CSC3=C2C#N)ccc1O (stereo unspecified)	CDC25B CDK2 inh 3.2
O=C(O)c1cc(-c2ccc(O)c(O)c2)nc2n[nH]c(-c3ccccc3)c12	TAR Tat displ 19.2
CCOC(=O)[C@@H]1Nc2ccc(C(=O)O)cc2[C@@H]2C=CC[C@H]12	CDC25B CDK2 inh 15, TAR Tat displ 17
CCc1nnc2sc(NC(=O)c3ccco3)nn12	none
O=C(c1ccco1)N(c1cc2sc(=O)oc2c2ccccc12)S(=O)(=O)c1ccccc1	CDC25B CDK2 inh 19.1
CCCC(=O)Oc1ccc(C2C(C#N)=C(N)OC3=C2C(=O)CCC3)cc1 (stereo unspecified)	none (no result: TAR Tat displ)
COc1cccc(C2CC(=O)N3CN(C4CCCCC4)CSC3=C2C#N)c1 (stereo unspecified)	CDC25B CDK2 inh 5.28
CCN1C(=O)C(O)(CC(=O)c2ccc(F)cc2)c2ccccc21 (stereo unspecified)	none
